POLK inh – DNA polymerase kappa (human) inhibition; AID 588579; Potency, µM (titrated, usually from 107 µM), for inactives: at the top dose activity, negative = inhibition, usual class: inhibitors; 400,000 compounds, 0.53% hits; purified Pol kappa, fluorescent DNA synthesis assay, 10 min; Q9UBT6; further: on the % scale 0 is the no-effect control and ±100 the full control effect
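Activity was followed as the change in fluorescence between reads at 0 and 10 min after starting the reaction with 50 nM substrate. Beforehand, 10 nM polymerase had been preincubated with compound for 15 min at room temperature.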
Pol beta inh – blocks human DNA polymerase beta activity. 340,000 compounds, 1.3% hits. Potency, µM (titrated, usually from 114 µM), without a hit: at the highest dose activity change, negative = inhibition, usual class: inhibitors. P06746. Pol beta primer extension/strand displacement, fluorescence kinetic; further: on the % scale 0 is the no-effect control and ±100 the full control effect
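Curves were derived by four-parameter Hill fits of normalized qHTS data. The kinetic fluorescent primer-extension read was taken at 0 and 10 min after 50 nM substrate, following a 15 min room-temperature preincubation of 10 nM enzyme with compounds.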
FEN1 inh-1 – blocks human flap endonuclease 1; Recombinant FEN1 flap cleavage, fluorescence, 15 min; Potency, µM (series often up to 114 µM), without a hit: at the top dose activity change, negative = inhibition, actives largely listed as inhibitors; 390,000 compounds, 0.35% hits; AID 588795; further: on the % scale 0 is the no-effect control and ±100 the full control effect; nearly all actives have a fitted effect of over 65% in size
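Steps: FEN1 (10 nM) dispensed; compound added by pin tool; 15 min at room temperature; substrate added to 50 nM final; reads at 0 min and 15 min; data normalized and fitted (four-parameter Hill).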
POLH inh – DNA polymerase eta (human) inhibition. recombinant Pol eta, fluorescent DNA replication assay. Potency, µM (series often up to 114 µM), for inactives: top-dose activity change, negative = inhibition, most hits filed as inhibitors. 390,000 compounds, 1.2% hits; further: on the % scale 0 is the no-effect control and ±100 the full control effect
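Pol eta (10 nM) was preincubated with compounds for 15 min at room temperature, after which fluorescent replication substrate (50 nM final) was added to start the reaction. Fluorescence was read kinetically at 0 and 10 min.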
WRN helicase inh – blocks human WRN helicase. Q14191. WRN helicase unwinding, fluorescent forked duplex, kinetic. Potency, µM (series often up to 114 µM), without a hit: at the top dose activity change, negative = inhibition, hits mostly inhibitors. 360,000 compounds, 0.46% hits. AID 651768; further: on the % scale 0 is the no-effect control and ±100 the full control effect; nearly all actives have a fitted effect of over 55% in size
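Enzyme (20 nM final) and test compound sit together 15 min at room temperature before substrate addition. Substrate is a single-forked duplex oligonucleotide (100 nM) labelled with fluorophore and quencher, with 2 mM ATP; helicase unwinding raises red fluorescence, read kinetically.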
POLI inh – blocks human DNA polymerase iota activity; Q9UNA4; Pol iota fluorescent replication assay, 10 min; Potency, µM (top dose mostly 115 µM), for inactives: top-dose activity, negative = inhibition, hits mostly inhibitors; 390,000 compounds, 1% hits; AID 588590
Target sequence (Q9UNA4 whole entry, looked up): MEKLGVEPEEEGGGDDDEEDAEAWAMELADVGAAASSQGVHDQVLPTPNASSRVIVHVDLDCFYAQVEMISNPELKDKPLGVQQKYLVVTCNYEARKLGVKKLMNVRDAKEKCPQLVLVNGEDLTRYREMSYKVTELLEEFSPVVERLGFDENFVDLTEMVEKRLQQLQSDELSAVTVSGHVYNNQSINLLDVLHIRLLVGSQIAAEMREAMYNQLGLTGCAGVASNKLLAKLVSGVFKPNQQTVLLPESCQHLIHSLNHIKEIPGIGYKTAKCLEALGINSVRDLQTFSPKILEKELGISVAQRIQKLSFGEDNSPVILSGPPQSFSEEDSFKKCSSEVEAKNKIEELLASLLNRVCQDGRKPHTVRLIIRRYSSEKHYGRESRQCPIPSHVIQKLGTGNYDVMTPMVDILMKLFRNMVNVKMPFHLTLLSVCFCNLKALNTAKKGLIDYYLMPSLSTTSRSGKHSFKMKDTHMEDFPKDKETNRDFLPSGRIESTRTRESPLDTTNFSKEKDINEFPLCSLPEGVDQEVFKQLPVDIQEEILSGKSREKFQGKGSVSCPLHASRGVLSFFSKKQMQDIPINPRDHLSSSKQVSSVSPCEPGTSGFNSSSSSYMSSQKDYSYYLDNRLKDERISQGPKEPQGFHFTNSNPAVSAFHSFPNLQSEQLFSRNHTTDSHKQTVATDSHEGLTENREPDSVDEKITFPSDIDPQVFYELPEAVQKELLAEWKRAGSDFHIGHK
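Pol iota at 10 nM preincubated 15 min with compounds at room temperature; reaction started with fluorescent substrate, 50 nM final. Fluorescence read kinetically at 0 and 10 min; buffer-only wells as negative control.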
FEN1 inh-2 – FEN1 inhibition, cherry-pick retest; Potency, µM, usual class: inhibitors; FEN1 flap cleavage, TAMRA/BHQ2 fluorogenic DNA substrate; AID 720498; 880 compounds, 79% hits; shares compounds with FEN1 inh-1; further: nearly all actives have a fitted effect of over 60% in size
The depositor's hits bear a star; ? = inconclusive; . = no result shown; [ ] = remark or other dose. Sampled rows, rich in hits. Any-hit rate of the full collection: about 2.4%. The call rests on the fitted dose curve; in most records, active means well fitted curve in the direction sought with a large enough effect; inconclusive means small, poorly fitted or top-dose-only effect, or another doubt; inactive means no such curve, though single readings can be large; an effect the other way counts as inactive or inconclusive. Potency means the concentration at half of the fitted maximal effect.

SMILES | POLK inh | Pol beta inh | FEN1 inh-1 | POLH inh | WRN helicase inh | POLI inh | FEN1 inh-2
CCOC(=O)c1c2c3c(cccc3n(C)c1=O)C(=O)c1ccccc1-2 | -29% | ? | ? | ? | -14%[57.1 µM] | ? | .
O=C(C1=C(O)C(=O)N(Cc2ccco2)C1c1cccnc1)c1cc2ccccc2o1 (stereo not drawn) | -23% | 7% | -10% | ? | -32% | ? | .
O=CNc1ccc(/C=C/c2ccnc3ccccc23)cc1 | -4% | . | -15% | . | . | -29% | .
CN(C)c1ccc(C=O)cc1[N+](=O)[O-] | -7% | . | -14% | . | . | 10% | .
C[C@@H]1C(=O)N(S(=O)(=O)c2ccc([N+](=O)[O-])cc2)[C@H]1c1ccc(F)cc1 | -2% | . | 10% | . | . | 0% | .
O=C(Nc1ccc2oc(-c3ccccc3)nc2c1)c1cc(-n2cnnc2)ccc1Cl | -9% | ? | ? | -24% | -22%[57.1 µM] | 35µM* | 48*
COC(=O)C(C)Sc1n[nH]c(=S)s1 (stereo not drawn) | 9% | 16% | 9% | -20% | -1% | 13% | .
O=C(CSc1nc(-c2ccccc2)nc2ccc(F)cc12)Nc1ccc(C(=O)O)cc1 | -14% | -10% | ? | ? | -21%[57.1 µM] | -6% | 60*
Cc1cc(C)cc(N=Cc2ccc([N+](=O)[O-])s2)c1 | -19% | ? | ? | 32µM* | -2%[11.6 µM] | 79µM* | 5.4*
CC(C)N1C(=O)S/C(=C/c2ccc(Sc3nc4ccccc4[nH]3)o2)C1=O | -24% | -26% | -3% | -20% | -21% | 8% | .
c1ccc2c3c([nH]c2c1)[C@@H]1[C@H]2CC[C@H]([C@H]4CCCN[C@H]42)N1CC3 | -3%[12 µM] | . | . | . | . | . | .
Cn1cccc1/C=C1\SC(=S)N(CC(=O)O)C1=O | 0% | 17% | -2% | -4% | -2% | 7% | .
O=C(COC(=O)c1ccc([N+](=O)[O-])o1)NCc1ccc2c(c1)OCO2 | -24% | . | 18µM* | 79µM* | 15% | ? | 7.6*
Cc1ccccc1/C=N/Nc1nc2ccccc2c(=O)n1O | -2% | -28% | 40µM* | ? | -12%[57.1 µM] | 15% | 43*
C#CCOCCOCCOCCNc1nc(N2CCN(C(=O)CCCCCCCCCCNC(=O)[C@H]([C@@H](C)CC)n3cc(CCCCCN)nn3)CC2)nc(N2CCN(C(=O)CCCCCCCCCCNC(=O)[C@H](CCCCN)n3cc(CCCC(=O)O)nn3)CC2)n1 | 17% | . | ? | -27% | 0% | 7% | .
COCCCNC(=O)c1ccc(Cn2c(=O)c3ccccc3n(CC(=O)Nc3ccc(C)cc3C)c2=O)cc1 | 2% | -9% | -14% | -15% | . | ? | .
CC[C@H](C)[C@H](NC(=O)CNC(=O)[C@H](C)NC(=O)[C@H](C)N)C(=O)NCC(=O)N[C@H](C(=O)N[C@@H](CC(C)C)C(=O)N[C@H](C(=O)N[C@H](C(=O)O)C(C)C)[C@@H](C)O)[C@@H](C)CC | 9%[60.1 µM] | . | . | . | . | . | .
N#Cc1ccccc1OCC(O)CNCCNC(=O)Nc1ccccc1 (stereo not drawn) | 5%[19.4 µM] | . | . | . | . | . | .
O=C(COC(=O)c1ccc([N+](=O)[O-])o1)NCCc1ccccc1 | -24% | . | ? | 79µM* | 0%[11.6 µM] | 45µM* | 9.5*
COc1ccc(-c2ccc3ncnc(NCCc4cnc[nH]4)c3c2)cc1OC | . | . | . | . | . | . | 30*
CCCn1c(SCc2nc(-c3ccccc3C)no2)nnc1-c1ccc(Cl)cc1 | -5% | -20% | 14% | ? | . | 11% | .
COc1ccc(OC)c(NC(=O)c2nc(S(=O)(=O)Cc3ccccc3F)ncc2Cl)c1 | -5% | . | ? | . | . | -20% | .
CCN(CC)CCCNC(=O)c1cc2c(Cl)nc3ccccc3c2s1 | 12% | -22% | 45µM* | -5% | 42% | -9% | 67*
CN1CCCC1CCNc1ncnc2ccc(-c3ccc4c(c3)OCO4)cc12 (stereo not drawn) | . | . | . | . | . | . | 48*
O=C(C[n+]1ccccc1Cl)c1ccc(O)c(O)c1 | -16% | . | -2% | . | . | -22% | .
SMILES | POLK inh | Pol beta inh | FEN1 inh-1 | POLH inh | WRN helicase inh | POLI inh | FEN1 inh-2
COc1ccc([C@]23Cc4cc(OC)c(OC)cc4C(O2)C2=C(CC4(CCCCC4)OC2=O)O3)cc1 | . | 19%[22.9 µM] | . | . | . | . | .
CC(OC(=O)c1ccc([N+](=O)[O-])o1)C(=O)NC1CCCCC1C (stereo not drawn) | -16% | . | 13µM* | ? | 6% | -6% | 6*
CCOc1ccc(N(C)c2ccc(/C=C3/SC(=S)NC3=O)cc2)cc1 | -39% | ? | ? | -25% | ? | ? | .
O=C(OCc1nnc(-c2ccccc2)o1)c1ccc([N+](=O)[O-])s1 | -33% | . | ? | 56µM* | 31% | ? | 4.8*
O=C(/C=C/c1ccco1)NC(=S)Nc1ccccc1 | ? | ? | -26% | ? | -9%[11.6 µM] | ? | .
N#Cc1nc(N(c2ccccc2)c2ccccc2)nc(-n2cccc2)n1 | -8% | . | -8% | . | . | -15% | .
O=C(CSc1nnc(-c2ccco2)o1)c1ccc[nH]1 | ? | 14µM* | -16% | ? | -27% | 14µM* | ?
Cc1cc2c(=Cc3ccc(N(C)C)cc3)c3ccccc3n2[n+]1C | ? | . | 14µM* | ? | 35µM* | 79µM* | 27*
Cc1nc2c(c(C)c1CCC(=O)Nc1ccc(F)cc1)c(=O)n(C)c(=O)n2C | -12% | -1% | -7% | -13% | . | 40% | .
CC[C@@H](C(=O)[C@@H](C)[C@@H](O)[C@H](C)CCc1ccc(C)c(O)c1C(=O)O)C1O[C@](CC)(C2CC[C@](O)(CC)[C@H](C)O2)C[C@@H]1C (stereo partly drawn) | -3%[60.1 µM] | . | . | . | . | . | .
NC(=O)[C@H]1CCCN1C(=O)[C@H](Cc1cnc[nH]1)NC(=O)[C@@H]1CCC(=O)N1 | -15%[12 µM] | . | . | . | . | . | .
COc1ccc(-c2c(-c3ccccc3)c(C(=O)C(=O)NCCCN(C)C)n3ccc4cc(OC)c(OC)cc4c23)cc1OC | ? | -41% | 40µM* | ? | -10% | 102% | 34*
C(=C\c1ccccc1)/C=N/Nc1ccc2nncn2n1 | 8% | -1% | -5% | -20% | -7% | 24% | .
CCOC(=O)c1cc2c(=Cc3ccc(N(C)C)cc3)c3ccccc3n2[n+]1C | -20% | . | 22µM* | ? | 16µM* | 40µM* | 34*
CC1CCCC(C)N1C(=O)COC(=O)c1ccc([N+](=O)[O-])o1 (stereo not drawn) | -13% | . | ? | 50µM* | -3% | 50µM* | 15*
COc1ccc(OC)c(NC(=O)NNC(=O)COc2ccc(-c3ccccc3)cc2)c1 | -5% | 30% | 1% | -17% | -23% | 17% | .
